# An excerpt weighted towards active compounds, which were near 0.68% of everything screened.
# Sa RN4220 lethal = S. aureus RN4220 growth inhibition. OD600, 16 h. inhibition, % (test concentration not listed). actives 0.33% (n = 330,000); in the data active = inhibition above about 85%;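 also: plate controls were untreated cells for no effect and reference antibiotic for full effect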
# Mtb UGM inh = blocks M. tuberculosis UGM enzyme; actives 0.06% (n = 320,000); purified UGM, fluorescence polarization probe displacement; inhibition, % at 10 µM; in the data active = inhibition above about 10%, passing the limit was not always enough
# Mtb betalactam = beta-lactam sensitization of Mtb H37Rv. M. tuberculosis H37Rv growth with meropenem, percent inhibition. inhibition, % at 25 µM. actives 0.27% (n = 330,000). AID 434955; call rule not given here;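 also: growth measured after seven days incubation then overnight dye step; 0% = bacteria only wells and 100% = bacteria with antibiotic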
# Mtb hypoxia rep = reduces hypoxia-regulated biosensor signal in M. tuberculosis; M. tuberculosis hypoxia-regulated fluorescent reporter, fluorescence; fluorescence inhibition, % (concentration not given with the values); actives 0.1% (n = 300,000); in the data active = fluorescence inhibition mostly above about 23%, no sharp cut-off; inactive = mostly below about 17%
# Rv3671c inh = Rv3671c (M. tuberculosis) protease inhibition | inhibition, % at 5.96 µM | actives 0.048% (n = 320,000);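 also: extracellular domain of Rv3671c used as enzyme; 0% = enzyme with DMSO and 100% = no enzyme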
# Target sequence (P9WHR9 whole entry, looked up, the tested form may be a part): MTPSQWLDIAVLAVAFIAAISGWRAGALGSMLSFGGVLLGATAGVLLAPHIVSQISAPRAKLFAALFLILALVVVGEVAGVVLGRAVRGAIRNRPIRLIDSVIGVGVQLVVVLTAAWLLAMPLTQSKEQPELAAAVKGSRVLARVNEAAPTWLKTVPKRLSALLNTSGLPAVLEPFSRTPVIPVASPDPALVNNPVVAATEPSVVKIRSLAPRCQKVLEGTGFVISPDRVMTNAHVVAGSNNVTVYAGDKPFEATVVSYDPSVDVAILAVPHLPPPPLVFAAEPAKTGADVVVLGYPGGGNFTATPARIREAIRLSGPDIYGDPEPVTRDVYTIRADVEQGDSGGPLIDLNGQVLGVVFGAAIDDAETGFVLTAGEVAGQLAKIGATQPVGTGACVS
# ugtP null kill = growth inhibition of S. aureus ugtP deletion strain | growth inhibition, % (no concentration beside the values) | S. aureus RN4220 ugtP deletion, OD600 growth, 16 h | actives 0.54% (n = 330,000); in the data active = growth inhibition above about 68%;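 also: plate controls were untreated wells for no effect and antibiotic for full effect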
# Rv3671c cf = Rv3671c protease inhibition, confirmation. shares compounds with Rv3671c inh. inhibition, % at 5.96 µM. actives 40% (n = 140)
# DNA intercalat = counter-screen: DNA intercalators; actives 60% (n = 35); shares compounds with Mtb UGM inh; AC50, µM; AID 463198; acridine orange-DNA binding, fluorescence polarization;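 active = fitted AC50 no greater than ten times the top concentration tested, cut at about 17 µM in these data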
# Starred values were filed as active, the others as inactive; ? = inconclusive; . = no result given; + = active, no number. Rule as the data show it, unless noted: active = inhibition above about 38%; inactive = the rest.
SMILES,Sa RN4220 lethal,Mtb UGM inh,Mtb betalactam,Mtb hypoxia rep,Rv3671c inh,ugtP null kill,Rv3671c cf,others
CN(C)/C=C1\C=C2C(=O)c3ccccc3N2C1=O,.,103*,-7,.,12,.,.,DNA intercalat=0.46*
Cc1nc(-c2ccc(S(=O)(=O)Nc3cccc(S(N)(=O)=O)c3)s2)cs1,1,2,-2,-8,-2,8,.,
COc1cc(C=NNc2ccc(S(=O)(=O)Nc3ccccc3C(=O)O)cc2[N+](=O)[O-])ccc1O,-3,2,3,22,47*,9,42*,
FC(F)Sc1ccc(NC(=S)NCc2ccccc2)cc1,-7,0,-4,6,-16,-4,.,
Cc1cc(C)c2nc(C(F)(F)F)nc(NCCCN3CCCC3=O)c2c1,-2,0,3,-8,0,-5,.,DNA intercalat=>35
CC1(C)c2[nH]c3ccccc3c2CC2C(=O)N(Cc3ccccc3)C(=O)N21 (stereo not given),-5,.,.,14,.,-2,.,
O=C1c2ccccc2-c2onc3ccc(NCCCn4ccnc4)c1c23,-2,83*,31,9,131*,-20,135*,DNA intercalat=2.5*
C/C=C/c1ccc2c(c1)O[C@@H](CN(C)C(=O)Nc1cc(F)ccc1F)[C@H](C)CN([C@@H](C)CO)S2(=O)=O,.,.,.,.,.,.,.,DNA intercalat=>35
O=c1c2ccccc2sn1-c1ccc(F)cc1,29,0,99,2,0,47,.,
CC(C)CSC1=NSC2=NC(=O)/C(=C\c3coc4ccccc4c3=O)C(=N)N12,11,-12,0,13,-17,12,.,DNA intercalat=17*
CNc1ccc2c3c(cccc13)C(=O)N(C)C2=O,.,?,5,.,77*,.,69*,
Cc1sc2nc(SCC(=O)NCc3ccco3)n(C)c(=O)c2c1C,-14,3,0,16,6,-7,.,
CC1C(Sc2ccccc2)CC(=O)OC1c1ccc(-c2ccccc2)cc1 (stereo not given),5,.,.,9,.,0,.,
O=c1cc[nH]c2c1ccc1c(=O)cc[nH]c12,1,2,-1,-4,50*,2,15,
COc1cccc2c1C(=O)c1c(O)c3c(c(O)c1C2=O)CC(O)(C(=O)CO)CC3OC1CC(N)C(O)C(C)O1 (stereo not given),.,.,.,.,.,.,.,DNA intercalat=6.8*
Nc1ccc(O)c2c1C(=O)c1ccccc1C2=O,.,4,3,.,56*,.,38*,
O=C1C(CSCc2ccccc2)NC(=S)N1c1ccccc1 (stereo not given),-1,0,0,-2,98*,6,60*,
COc1ccccc1CN1C(=O)C2Cc3c([nH]c4ccccc34)C(C)(C)N2C1=O (stereo not given),-5,.,.,3,.,-5,.,
CN(C)CCN=Cc1c(O)n(CCC2=CCCCC2)c(=O)[nH]c1=O,3,0,-8,8,5,-1,.,
CC=C(C)C(=O)N1CC2(CC(c3cccc(NC(=O)COc4ccc(Cl)cc4)c3)=NO2)CC1C(N)=O (stereo not given),5,.,.,24,.,7,.,
COCCCNc1c2c3c(cccc3[nH]c1=O)C(=O)c1ccccc1-2,7,102*,-1,-40,137*,11,145*,
CCN(c1ccccc1)S(=O)(=O)c1ccc(N2CCN(c3ccc(OC)cc3)CC2)nc1,7,1,-10,1,102*,14,-6,
O=C(OCC(=O)c1ccccc1Br)c1ccccn1,8,1,-4,.,3,10,.,
COc1ccc(C2C=C3CN(C(=O)OC(C)(C)C)S(=O)(=O)C3CC2OC(=O)c2cccs2)cc1 (stereo not given),7,.,.,11,.,4,.,
CC(C)NC(=O)N(C)CC1Oc2ccc(NC(=O)C3CC3)cc2C(=O)N(C(C)CO)CC1C (stereo not given),0,.,.,1,.,2,.,
SMILES,Sa RN4220 lethal,Mtb UGM inh,Mtb betalactam,Mtb hypoxia rep,Rv3671c inh,ugtP null kill,Rv3671c cf,others
Oc1ccc(Cl)cc1/C=C/c1ccc2cccc(O)c2n1,15,.,.,-2,.,27,.,
CC(CSc1ccc(Br)cc1)CN1CCC(C(C)(C)C)CCC1=O (stereo not given),0,.,.,10,.,-16,.,
CCOC(=O)C1C2COc3ccc(Br)cc3C2N2C(=O)N(c3ccc(Cl)cc3)C(=O)[C@@]12C (stereo not given in full),-1,.,.,3,.,-38,.,
N#CCN(CC#N)C(=O)C1c2ccccc2Oc2ccccc21,.,9,-1,.,104*,.,5,
O=C(Oc1cncc(Cl)c1)c1ccco1,2,-1,-4,-2,63*,-4,88*,
CCOC(=O)c1oc2ccc(CNCCO)c(Cl)c2c1C,4,-1,-3,.,3,17,.,
Cc1cc2oc(=O)c3c(c2cc1OC(=O)c1ccco1)CCCC3,4,-6,0,-5,7,-8,.,
COc1ccc2noc3c2c1C(=O)c1ccccc1-3,.,84*,64,.,6,.,.,DNA intercalat=3.1*
COC(=O)C1=C(c2cccc(OCc3ccccc3)c2)CC2CCC1N2C(=O)NCc1ccc(Br)cc1 (stereo not given),-11,.,.,9,.,0,.,
Cc1[nH]c(=O)[nH]c(=O)c1CSc1nnc(C(CC(C)C)NC(=O)OC(C)(C)C)o1 (stereo not given),5,.,.,11,.,5,.,
CC1CN(Cc2ccccc2)C(=O)C1CC(=O)NCc1ccccc1 (stereo not given),1,.,.,1,.,0,.,
Cc1ccc(OCCn2cc(/C=N/NC(=O)c3ccncc3)c3ccccc32)cc1,.,4,98,.,40*,.,26,
CC(=O)Nc1cccc(N)c1,5,1,-3,0,-4,9,.,DNA intercalat=>35
COc1ccc2nc3cc(Cl)ccc3c(Nc3cc(C(C)C)c(O)cc3C)c2c1,53,1,100,-3,40*,11,46*,

# Screening results deposited in PubChem BioAssay by several laboratories.
